# Pyk2 oligo antag: blocks oligomerization of human Pyk2 in cells | Q14289 | Q293 cells, Pyk2 FERM NanoBiT luminescence; active compounds read low | z-score (the deposit names both 25 µM and 10 µM) | 99,000 tested, 0.83% active;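 active = Z-score of -3 or lower, scaled per plate to the spread of control and sample wells; inactive = z-score above -3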;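 also: negative z-score means lost luminescence so less FERM oligomerization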
# Target sequence (Q14289 whole entry, looked up): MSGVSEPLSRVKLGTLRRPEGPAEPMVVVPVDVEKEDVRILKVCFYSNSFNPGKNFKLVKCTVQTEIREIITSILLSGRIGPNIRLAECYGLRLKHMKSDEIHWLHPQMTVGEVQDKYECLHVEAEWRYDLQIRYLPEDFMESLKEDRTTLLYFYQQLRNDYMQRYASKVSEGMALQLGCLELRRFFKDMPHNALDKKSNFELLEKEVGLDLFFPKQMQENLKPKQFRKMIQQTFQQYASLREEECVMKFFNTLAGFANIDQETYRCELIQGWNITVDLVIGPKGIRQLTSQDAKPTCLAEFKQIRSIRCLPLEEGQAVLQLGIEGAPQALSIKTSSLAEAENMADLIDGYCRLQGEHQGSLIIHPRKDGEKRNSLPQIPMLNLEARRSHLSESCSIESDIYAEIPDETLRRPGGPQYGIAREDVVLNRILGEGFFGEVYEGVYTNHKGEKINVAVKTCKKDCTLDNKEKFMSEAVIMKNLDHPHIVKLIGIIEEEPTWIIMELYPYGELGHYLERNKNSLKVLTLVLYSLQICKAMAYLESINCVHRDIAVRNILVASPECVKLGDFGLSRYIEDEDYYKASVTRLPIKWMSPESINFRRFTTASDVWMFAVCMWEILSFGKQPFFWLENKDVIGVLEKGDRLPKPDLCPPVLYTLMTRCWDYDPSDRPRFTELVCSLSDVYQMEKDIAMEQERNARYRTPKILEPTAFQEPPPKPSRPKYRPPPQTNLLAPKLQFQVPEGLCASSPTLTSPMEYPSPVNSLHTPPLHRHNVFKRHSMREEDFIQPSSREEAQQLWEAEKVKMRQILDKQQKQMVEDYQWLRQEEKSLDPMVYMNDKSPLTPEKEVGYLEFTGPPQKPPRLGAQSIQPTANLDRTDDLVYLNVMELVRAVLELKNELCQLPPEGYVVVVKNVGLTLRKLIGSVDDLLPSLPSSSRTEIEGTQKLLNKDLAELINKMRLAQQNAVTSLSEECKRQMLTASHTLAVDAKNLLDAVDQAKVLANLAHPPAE
# M1 antagonist: M1 muscarinic receptor (rat) antagonism. AID 628. CHO-M1 cells, Fluo-4 calcium, ACh EC80 antagonist mode; active compounds read low. 64,000 tested, 3.4% active. B-score at 10 µM;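 active = calcium fluorescence response, raw or row-and-column corrected B-score, differing from the plate sample mean either way at a set confidence level, mostly lower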
# M1 agonist: M1 muscarinic receptor agonism; B-score at 10 µM; 64,000 tested, 3% active; CHO-M1 cells, Fluo-4 calcium fluorescence, agonist mode; active compounds read high;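 active = fluorescence rise, raw or as B-score row- and column-corrected plate score, outside the 99.7% band of its plate's samples, either direction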
# Cav32 inh: blocks human Cav3.2 T-type calcium channel | Cav3.2-expressing cells, Fluo-4 calcium fluorescence FDSS; active compounds read low | B-score at 10 µM | 100,000 tested, 4% active | AID 449739;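 active = single-dose well whose peak fluorescence ratio is a statistical outlier from its plate by either plate-standardised score or position-corrected B-score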
# Starred values were filed as active, the others as inactive; . = not tested or not shown. Shown are actives, neighbours in structure and some others; about 7.1% of the full set was active somewhere.
SMILES,Pyk2 oligo antag,M1 antagonist,M1 agonist,Cav32 inh
CCOC(=O)c1c(NS(=O)(=O)Cc2ccccc2)sc2c1CCCC2,-0.01,.,.,-4.2*
CCOC(=O)CN1C(=O)C(O)(CC(=O)c2ccc3c(c2)CCCC3)c2ccccc21 (centres undefined),0.43,.,.,-7.3*
O=C(Nc1cccc(F)c1)C1CCN(C(=O)c2ccc(Br)cc2)CC1,0.01,.,.,-4.3*
COc1cccc(Nc2nnc(SCC(=O)N(CC(C)C)CC(C)C)s2)c1,-1.7,.,.,-7.2*
Brc1ccc(C2Nc3cccc4cccc(c34)N2)o1,0.03,-0.0099,-0.95,-5.4*
Cc1cccn2c(=O)c(/C=C(\C#N)S(=O)(=O)c3ccccc3)c(N3CCC(C(N)=O)CC3)nc12,-2,.,.,1.8
CC1CCCCN1c1cc(C#N)c(C#N)cc1[N+](=O)[O-] (centres undefined),-0.85,.,.,0.21
O=C(COc1ccc(Br)cc1)N1CCC(c2ccccc2)C1 (centres undefined),1.1,.,.,-4.1*
CCCCNC(=O)C1CCCN1C(=O)Nc1cccc(OC)c1 (centres undefined),0.28,0.58,-0.48,0.76
CC(=O)CSc1nnc(-c2ccc(S(=O)(=O)N3CCC(C)CC3)cc2)o1,0.48,.,.,0.038
CCCC(C)NC(=O)c1cc(Cl)ccc1OC (centres undefined),-1.2,.,.,0.32
O=C(Nc1ccc(Cn2cccn2)cc1)c1ccc(COc2cccc(Br)c2)cc1,0.74,.,.,-4.7*
O=c1[nH]c2cc3c(cc2cc1C(c1nnnn1CC1CCCO1)N1CCCCCC1)OCCO3 (centres undefined),2.4,.,.,0.033
CC(C)C[C@@H](CSc1ccc(Br)cc1)N1CCN(CC(C)C)CCC1=O,.,.,.,-1.3
NC1=NC[C@H](c2ccccc2)N1CCc1cccc(F)c1,.,.,.,0.071
C/C(NC1CCCCC1)=C(/C#N)C(=O)NCCN1CCOCC1,0.51,-0.3,0.54,0.13
CCc1sc(C(=O)NCc2cc(C)n(C)n2)cc1Br,-0.46,-0.038,-5.1*,1.3
CCCCC(=O)Nc1ccc(C(=O)OC2CCCCC2)cc1,-2.3,.,.,-4*
Cc1cccc(CSCCNC(=O)c2ccc(N(C)S(=O)(=O)c3ccccc3)cc2)c1,-0.18,.,.,-3.9*
Cc1nn(Cc2c(F)c(F)c(F)c(F)c2F)c(C)c1NC(=O)c1ccc(COc2ccccc2Cl)o1,-0.46,.,.,.
CCCCC(=O)OCCNC(=O)c1cc2ccccc2oc1=O,0.13,-0.58,-0.97,0.18
O=C(C1=C[C@H](c2coc3ccccc3c2=O)C[C@H](OCCCCO)O1)N1CCN(Cc2ccc3c(c2)OCO3)CC1,.,.,.,0.17
O=C(NCc1ccc(C(F)(F)F)cc1)C1CC(c2ccccc2[N+](=O)[O-])=NO1 (centres undefined),.,.,.,-0.81
O=C(Cc1ccccc1)Nc1ccccc1N1CCOCC1,-0.56,.,.,0.4
N#Cc1nc(COc2ccc(Cl)cc2)oc1N1CCCCCC1,-1.8,0.25,0.14,-5*
SMILES,Pyk2 oligo antag,M1 antagonist,M1 agonist,Cav32 inh
Cc1ccc(NC(=O)CCC(=O)O)cc1F,1.6,0.2,0.23,-0.021
C=CCn1c(CCC(=O)Nc2ccc(C)c(Cl)c2)nnc1SCC(=O)Nc1ccccc1C,-1.6,.,.,-3.1
Cc1ccc(-c2nc3ccc(NS(=O)(=O)c4ccccc4)cc3[nH]2)o1,-0.83,.,.,.
Cn1cc(C(=O)c2ccc(Cl)cc2Cl)cc1C(=O)N/N=C(\N)COc1ccc(F)cc1,-0.82,.,.,-6.1*
NC(N)=Nc1nc(CCN2C(=O)c3ccccc3C2=O)cs1,0.83,.,.,0.45
CCOC(=O)c1ccc(NC(=O)CC2C(=O)N(c3ccc(F)cc3)C(=O)N2CCC(C)C)cc1 (centres undefined),-1.5,.,.,-4.5*
Cc1noc(C)c1CSc1nnc2sc3ccccc3n12,0.56,0.26,-0.05,0.27
Cc1cccc(N2CCN(C(=O)C3CCCN(S(=O)(=O)c4cccc5cccnc45)C3)CC2)c1C (centres undefined),.,-0.71,4.6*,.
CC(C)Cc1nc(N2CCN(C(=O)Cc3ccccc3)CC2)c(C#N)c2c1COC(C)(C)C2,.,-0.077,-0.42,.
CCOc1ccc(N/N=C(/C#N)C(N)=O)cc1,0.4,.,.,-0.36
O=C1CC(N2CCN(c3cccc(C(F)(F)F)c3)CC2)C(=O)N1c1ccccc1 (centres undefined),-0.28,-1.3,-1.7,-0.3
Cc1ccc(C2CC2C(=O)NNC(=S)Nc2ccc(Cl)cc2)cc1 (centres undefined),0.12,.,.,-10*
Cc1csc(NC(=O)CSc2nnc(Cc3cccn3C)n2CCc2ccccc2)n1,.,-0.21,0.58,-8.4*
CCn1c(SCC(=O)OCC(=O)N2c3ccccc3NC(=O)C2(C)C)nnc1-c1ccco1,-0.64,-0.087,-0.68,-0.33
CCCCN1C(=O)/C(=C/C=C2\N(C)c3ccccc3C2(C)C)SC1=S,.,.,.,-4.7*
Cc1cccc(N2CCN(C(=O)c3cc4c(C)nc5ccccc5c4o3)CC2)c1C,.,-0.61,0.31,.
Cc1nc2c(cnn2-c2ccccc2Cl)c(=O)n1-c1ccc(C(C)C)cc1,-1.6,.,.,-6.2*
CCCOc1ccc(/C=N/NC(=O)C2CCCN2S(=O)(=O)c2ccc(Cl)cc2)cc1 (centres undefined),0.08,.,.,0.82
CC(C)CCNC(=O)C1CCN(c2nnc(-n3cccc3)s2)CC1,.,.,.,0.22
C/C(NCc1cccnc1)=C(\C#N)C(=O)NCc1ccccc1,-0.46,2.2*,0.64,0.58
CCOC(=O)c1c(CN2CCN(C)CC2)oc2ccc(OC)cc12,-0.57,-0.64,-0.0084,0.82
COc1ccc2ccccc2c1C(O)c1nccn1C (centres undefined),-0.38,0.00024,0.12,-5.6*
COc1ccc(-n2cnc3c(cnn3CCC#N)c2=N)cc1,0.45,0.1,-0.66,.
C#Cc1ccc([C@H]2C=C(C(=O)NCc3nc4ccccc4[nH]3)O[C@@H](OCC)[C@@H]2CCCO)cc1,.,.,.,-1.4
COc1cc(O)c(C(C)=O)c(CC(=O)O)c1,.,.,.,0.82
SMILES,Pyk2 oligo antag,M1 antagonist,M1 agonist,Cav32 inh
Cc1ccc(NC(=O)N(Cc2ccco2)C(C)c2ccco2)cc1C (centres undefined),-0.52,0.11,-0.72,-4.6*
CN(CCOc1ccc(Cl)cc1)c1ccc(S(=O)(=O)N2CCCCC2)cn1,-0.98,-0.82,-0.49,-6.4*
O=C(CS(=O)(=O)Cc1ccccc1)Nc1ccc(S(=O)(=O)N2CCCCCC2)cc1,-0.7,.,.,-7.1*
Cc1cc(=O)[nH]c(SCC(=O)Nc2ccc(Cl)cn2)n1,-0.16,.,.,.
COC(=O)c1ccc(OC(=O)C2CC(=O)N(c3ccc(C)cc3C)C2)cc1 (centres undefined),1.2,0.75,-0.73,0.32
CCN1CCN(c2nn3c(=O)c4ccccc4nc3c3ccccc23)CC1,-0.65,.,.,1.7
Cc1cc(Br)ccc1OCC(=O)N(Cc1nc(-c2ccccc2)no1)C(C)C,-0.46,0.32,3.9,-4.8*
CCOC(=O)CN(C(=O)CSc1nnc(Cc2ccccc2)n1-c1ccc(C)cc1)c1ccccc1,-1.4,.,.,-8.4*
CCOC(=O)N1CCC(N2C(=O)c3ccccc3C2Nc2ccccc2C)CC1 (centres undefined),.,0.4,0.78,-0.23

# High-throughput results (PubChem)
